The values below come from PubChem BioAssay AID504891 (National Center for Advancing Translational Sciences (NCATS), 2011).

Among all 390,000 compounds or so, about 35 (0.009%) were called active. About 6% were inconclusive and are not listed. This is one part of a sample in which actives are shown more often than they occur. Calls come from the whole dose curve; as a rule, active = well fitted inhibition curve with a large enough effect in the polarisation, with a control signal flat (not every such curve was filed as active); inconclusive = small, poorly fitted or top-dose-only effect, or effect the other way, or a change in a side signal; inactive = no such curve, though single readings can be large or run the other way; the % refers to the polarisation.

For this assay, the target named is Peptidyl-prolyl cis-trans isomerase NIMA-interacting 1 (Homo sapiens) (UniProt Q13526). Description: qHTS Assay to Find Inhibitors of Pin1. As to conditions: Pin1 FP peptide displacement, HiFluor488, 10 min; series mostly up to 115 µM. The text has this: NIH Molecular Libraries Probe Production Network [MLPCN]
Sequence of Peptidyl-prolyl cis-trans isomerase NIMA-interacting 1 (Homo sapiens) (Q13526 whole entry, looked up): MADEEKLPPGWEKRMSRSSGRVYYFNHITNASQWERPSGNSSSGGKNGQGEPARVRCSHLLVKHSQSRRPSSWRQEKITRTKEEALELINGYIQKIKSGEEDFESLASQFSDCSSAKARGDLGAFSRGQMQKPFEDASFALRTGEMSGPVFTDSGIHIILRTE
NIH Chemical Genomics Center [NCGC]
The unique chemical properties of Pro allow for the adoption of two completely distinct amide bond conformations (cis and trans). Peptidyl-prolyl cis/trans isomerases (PPIases) are evolutionary conserved enzymes that catalyze cis/trans isomerization of peptidyl-prolyl peptide bonds. Distinct from all other PPIases such as cyclophilins and FK506-binding proteins (FKBPs), Pin1 binds a subset of phos.Ser/Thr-Pro-containing proteins using its protein-targeting WW domain and isomerizes only specific phos.Ser/Thr-Pro bonds, which cannot be effectively catalyzed by other known PPIases.
Pin1-catalyzed conformational regulation can control a spectrum of activities of many key regulators in diverse cellular processes such as cell growth, genotoxic and other stress responses, immune response, germ cell development, neuronal differentiation and survival. Pin1 has emerged as a novel molecular timer that modulates its multiple targets at various steps of a given cellular process to synergistically control the amplitude and duration of a cellular response or process. Importantly, Pin1 is tightly regulated by multiple levels and its deregulation has an important role in a growing number of pathological conditions, including cancer, Alzheimer's disease, aging, asthma and microbial infection, providing a potentially new therapeutic option.
The goal of this screen is to find small-molecule inhibitors of Pin1 using a fluorescence polarization competition assay. A HiFluor-488-labeled peptide binds to the active site of Pin1 and can be displaced by compounds. Compounds were screened as a concentration-titration series that ranged from 57 uM to 0.7 nM.
NCGC Assay Protocol Summary:
Pin1 (0.6 uM) was dispensed into black, solid 1536-well plates at 2 uL/well in 10 mM HEPES (pH 7.5), 10 mM NaCl, 0.01% Tween20, 1 mM DTT, and 1% glycerol. Then, 23 nL of compounds or DMSO were delivered to each well using a pin tool. Two uL of Pin1-1b-HiFluor488 peptide (10 mM HEPES (pH 7.5), 10 mM NaCl, 0.01% Tween20, 1 mM DTT, and 1% glycerol, 0.02 uM Pin1-1b-HiFluor488) was then dispensed, and plates were incubated at room temperature for 10 min. The plates were measured on a ViewLux plate reader for fluorescence polarization signal using a 480/20 nM nm excitation filter and 540/25 nM nm S and P emission filters with a 20 second exposure. The %Activity was determined from the corrected fluorescence polarization values. Unlabeled Pin1-1c peptide was used as a control (3.5 mM two-fold serial; 20 uM final concentration) along with a 1x (0.3 uM) and 0x (no-enzyme) Pin1 enzyme control to normalize %Activity of identified inhibitors; 0x enzyme values corresponded to 100%Activity (full inhibition), while 1x Pin1 enzyme values were used to normalize 0%Activity (no inhibition).
Concentration-response curves were fitted to the signals arising from the resulting fluorescence polarization. The concentration-effect curves were then classified based on curve quality (r2), response magnitude and degree of measured activity, and compounds were subsequently categorized based on their curve class.
Keywords: Peptidyl prolyl isomerase, Pin1, fluorescence polarization, MLSMR, MLPCN, NIH Roadmap, qHTS, NCGC
As to `O=C(CSc1nc(-c2cccc(F)c2)[nH]c1-c1ccccc1)Nc1ccc2c(c1)OCO2`, the activity, negative = inhibition entry is “inactive”. Turning to `Cc1cccc(C(=O)NCCc2nc3ccccc3n2Cc2ccccc2Cl)c1`, the activity, negative = inhibition result is “inactive”. Consider `O=[S+]([O-])(c1ccc(OC(F)(F)F)cc1)N1CCN([S+](=O)([O-])c2ccc3c(c2)OCCO3)CC1`, for which the activity, negative = inhibition entry is “inactive”. Turning to `Cc1nn2c(=O)cc(COC(=O)c3ccccc3NC(=O)COc3ccccc3C)nc2s1`, the activity, negative = inhibition entry is “inactive”. Regarding `Cc1ccc(Nc2c(-c3ccc(Cl)cc3)nc3sccn23)c(C)c1`, the activity, negative = inhibition entry was “inactive”. Regarding `CCc1ccccc1NC(=O)N1CCC2(CC1)Oc1ccccc1C(=O)N2Cc1ccccc1F`, the activity, negative = inhibition result was “inactive”. As for `O=C1CC(c2ccccc2)CC2=C1C(c1ccco1)n1nc(C(F)(F)F)nc1N2` (stereo not drawn), the entry is “inactive”; as for `COc1ccc(C2Nc3ccccc3C(=O)N2Cc2ccc(CNC(=O)CO)cc2)cc1COc1ccc(NC(C)=O)cc1` (stereo not drawn), “inactive”. As for `CCOc1ccc(NC(=O)C(=O)NCCc2csc3nc(-c4ccccc4F)nn23)cc1`, the activity, negative = inhibition entry is “inactive”.

With `C=C1CCN(C(CC(C)C)C(=O)N2CCOCC2)S(=O)(=O)c2ccccc21` (stereo not drawn), the activity, negative = inhibition result is “inactive”.

Regarding `COc1ccc(C2Nc3ccccc3C(=O)N2Cc2ccccc2)cc1COc1ccc(C(N)=O)cc1` (stereo not drawn), the activity, negative = inhibition entry is “inactive”. As for `Cc1c(-c2cccc(NC(=O)C(C)(C)C)c2)nc2ncccn12`, the entry is “inactive”. For `COc1ccc(CNC(=O)COCc2cc(-c3cccs3)on2)cc1OC`, the activity, negative = inhibition result was “inactive”. Consider `Cc1ccc(Cl)cc1NC(=O)Cc1ccc(-n2c(C)nc3cccnc32)cc1`, for which the activity, negative = inhibition result is “inactive”.

Consider `COC(=O)c1ccccc1S(=O)(=O)Nc1ccc(OC)cc1`, for which the activity, negative = inhibition result is “inactive”. On to `CN1CCOc2cc(S(=O)(=O)N3CCN(S(=O)(=O)c4c(F)cccc4F)CC3)cnc21`, for which the activity, negative = inhibition entry is “inactive”. With `O=C(OCC#CCSc1nnc(-c2ccco2)o1)c1ccc(F)cc1`, the activity, negative = inhibition result was “inactive”. Regarding `O=C(O)c1ccc(Cn2c(SCc3ccc(F)cc3)nc3ccncc32)cc1`, the activity, negative = inhibition entry was “inactive”.

As for `COc1ccc(CNC(=O)c2ccc3c(c2)nc2n3CCOC2)c(OC)c1`, the activity, negative = inhibition entry is “inactive”. Then `CCOC(=O)c1ccc(NC(=O)CC2C(=O)N(c3ccccc3)C(=O)N2Cc2cccs2)cc1` (stereo not drawn), with “inactive”; and `COc1ccc(-c2ccc(C3C4C=CCCC4(C)C(=O)N3Cc3ccccc3)c(F)c2)cc1OC` (stereo not drawn), with “inactive”.

Turning to `Cc1cc(C)cc(NC(=O)CSc2nc(=O)n(CCN3CCOCC3)c3c2CCC3)c1`, the activity, negative = inhibition result was “inactive”. Then `CCOc1ccccc1NC(=O)Cn1c(=O)n(-c2cccc(C)c2)c(=O)c2c1c1cc(OC)ccc1n2C`, with “inactive”; and `COc1ccc(OC)c(NC(=O)C2CCN(S(=O)(=O)c3ccc(C)cc3)CC2)c1`, with “inactive”. With `COc1ccc(N2CCN(C(=O)c3c(C)oc4nc(C)nc(N5CCCC5)c34)CC2)cc1`, the activity, negative = inhibition result was “inactive”.

`COC(=O)C(CC(C)C)NS(=O)(=O)c1cc(Br)ccc1Br` (stereo not drawn): the activity, negative = inhibition entry is “inactive”. As for `COc1ccc(OC)c(NC(=O)CSc2nc3ccccc3nc2N2CCCCC2)c1`, the entry is “inactive”; as for `OCCNc1ncnc2oc(-c3ccco3)c(-c3ccco3)c12`, “inactive”. Regarding `COc1ccc(-c2nc(=N)sn2-c2ccccc2)cc1`, the activity, negative = inhibition entry is “inactive”. Turning to `Cc1ccc(-c2nc(=N)sn2Cc2ccccc2)cc1`, the activity, negative = inhibition result was “inactive”. As for `COC(=O)c1ccccc1NC(=O)c1ccc(C#N)cc1`, the entry is “inactive”; as for `O=C(CNC(=O)c1ccc(Cl)c(C(F)(F)F)c1)OC(C(=O)Nc1cc(C(F)(F)F)ccc1Cl)c1ccccc1` (stereo not drawn), “inactive”; as for `O=C1CCCC2=C1[C@@]1(CCC(c3ccccc3)C1)N=C(Nc1nc3ccccc3o1)N2` (stereo partly drawn), “inactive”.

Take `O=S1(=O)N=C(Oc2cccc(Br)c2)c2ccccc21`: the activity, negative = inhibition entry was “inactive”. As to `COc1ccccc1/C=C/c1nc(C#N)c(NC(C)c2ccccc2)o1` (stereo not drawn), the activity, negative = inhibition entry was “inactive”.

Take `CCN(CC)S(=O)(=O)c1ccc2c(c1)N(CC(=O)NCc1ccccc1)C(=O)CS2`: the activity, negative = inhibition result was “inactive”.

Regarding `Cc1cc2n(n1)C(c1cc(C(C)(C)C)c(O)cc1O)Nc1ccccc1-2` (stereo not drawn), the activity, negative = inhibition entry is “inactive”. For the compound `COc1cccc(C2c3c(ncn(-c4cccc(Br)c4)c3=N)Oc3ccc4ccccc4c32)c1` (stereo not drawn), the activity, negative = inhibition result was “inactive”.

Consider `Cc1ccccc1CNC(=O)C(=O)NCC(c1cccs1)S(=O)(=O)c1cccs1` (stereo not drawn), for which the activity, negative = inhibition entry was “inactive”. For `O=S(=O)(c1ccc2c(c1)OCCO2)N1CCN(S(=O)(=O)c2cc(F)ccc2F)CC1`, the activity, negative = inhibition entry was “inactive”. For `CCCOc1ccc(NC(=O)CC2C(=O)N(c3ccccc3)C(=O)N2Cc2ccco2)cc1` (stereo not drawn), the activity, negative = inhibition entry was “inactive”. Turning to `CCC(=O)Nc1ccccc1-c1nc2ccccc2n(CC(=O)Nc2ccc(C)c(C)c2)c1=O`, the activity, negative = inhibition entry is “inactive”. Take `COc1cc(F)c(S(=O)(=O)N2CCCN(S(=O)(=O)c3ccc(N)cc3)CC2)c(F)c1`: the activity, negative = inhibition result was “inactive”.
